The supplement of paper PMC12494721
Where a name gives a salt, the structure may show the parent alone.

How the values were obtained:
Settings in all cases: incubation time: 27 h, anaerobic, 37 °C;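 for the amine columns active = adjusted P below 0.05 in both replicates with a change the same way and a mean fold change under 0.8 or over 1.25; inactive = the rest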
[1] = test system: Clostridium sporogenes DSM 1664; test: growth (OD595) fold change vs plate DMSO controls (fold change (ratio)); higher = more growth
Method in brief: (§1)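 Absorbance at 595 nm was read after shaking the anaerobic mGAM cultures, which had grown in 96-well plates for 27 h at 37 °C. After blank subtraction and background correction against 20 µM compound solutions in water, a calibration factor of 5 gave OD values. Growth is the fold change against the median of the plate's DMSO controls. Values are the mean of 2 biological replicates, with fold changes above 1.5 set to NA.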

[2] = test system: Escherichia coli IAI1; test: as above
Method in brief: as §1

[3] = test system: Klebsiella aerogenes DSM 30053; test: as above
Method in brief: as §1

[4] = test system: Ruminococcus gnavus DSM 108212; test: as above
Method in brief: as §1

[5] = test system: Klebsiella aerogenes DSM 30053; test: fold change of Histamine concentration vs plate DMSO controls (fold change (ratio)); higher = more amine produced, active = hit call of the paper (significant change in both replicates, either direction)
Method in brief: (§2)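 Anaerobic mGAM cultures of four gut bacterial strains were grown at 37 °C for 27 h in 80 µL wells, starting at OD 0.1 before 1:1 dilution. Compounds were at 20 µM final (sweeteners 50 µM). Whole cultures were extracted with cold acetonitrile/methanol containing 0.1% formic acid and centrifuged. Amines were quantified by LC–triple-quadrupole MS (dynamic MRM) against external calibration curves and drift-corrected within batch. Each value is the fold change versus plate DMSO controls, averaged over 2 biological replicates.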

[6] = test system: Clostridium sporogenes DSM 1664; test: fold change of Tryptamine concentration vs plate DMSO controls (fold change (ratio)); higher = more amine produced, active = hit call of the paper (significant change in both replicates, either direction)
Method in brief: as §2

[7] = test system: Ruminococcus gnavus DSM 108212; test: as above
Method in brief: as §2

[8] = test system: Escherichia coli IAI1; test: fold change of Putrescine concentration vs plate DMSO controls (fold change (ratio)); higher = more amine produced, active = hit call of the paper (significant change in both replicates, either direction)
Method in brief: as §2

[9] = test system: Klebsiella aerogenes DSM 30053; test: as above
Method in brief: as §2

[10] = test system: Escherichia coli IAI1; test: fold change of Cadaverine concentration vs plate DMSO controls (fold change (ratio)); higher = more amine produced, active = hit call of the paper (significant change in both replicates, either direction)
Method in brief: as §2

[11] = test system: Klebsiella aerogenes DSM 30053; test: as above
Method in brief: as §2

[12] = test system: Ruminococcus gnavus DSM 108212; test: fold change of 2-Phenylethylamine concentration vs plate DMSO controls (fold change (ratio)); higher = more amine produced, active = hit call of the paper (significant change in both replicates, either direction)
Method in brief: as §2

SMILES | growth [1] | growth [2] | growth [3] | growth [4] | fold change of Histamine concentration [5] | fold change of Tryptamine concentration [6] | fold change of Tryptamine concentration [7] | fold change of Putrescine concentration [8] | fold change of Putrescine concentration [9] | fold change of Cadaverine concentration [10] | fold change of Cadaverine concentration [11] | fold change of 2-Phenylethylamine concentration [12]
Cc1cccc(C)c1NC(=O)CC12CCCN1CCC2 [Pilsicainide Hydrochloride] (20 µM) | 0.937 | 1.04 | 1.01 | 1.04 | 0.986 (inactive) | 0.995 (inactive) | 1.05 (inactive) | 1.05 (inactive) | 0.984 (inactive) | 1.03 (inactive) | 0.98 (inactive) | 1.06 (inactive)
CC(C)NNC(=O)c1ccncc1 [Iproniazide phosphate] (20 µM) | 1.05 | 1.13 | 1.09 | 1.06 | 0.977 (inactive) | 1.06 (inactive) | 1 (inactive) | 1.13 (inactive) | 1.01 (inactive) | 0.987 (inactive) | 1 (inactive) | 0.994 (inactive)
Cc1cnc(C(=O)NCCc2ccc(S(=O)(=O)NC(=O)NC3CCCCC3)cc2)cn1 [Glipizide] (20 µM) | 1.11 | 0.966 | 1.04 | 1.08 | 0.94 (inactive) | 1.01 (inactive) | 0.99 (inactive) | 0.989 (inactive) | 0.998 (inactive) | 0.973 (inactive) | 1 (inactive) | 1.03 (inactive)
COc1ccc(CN(CCN(C)C)c2ccccn2)cc1 [Pyrilamine maleate] (20 µM) | 1.02 | 0.962 | 0.981 | 0.868 | 1.02 (inactive) | 1.02 (inactive) | 1.02 (inactive) | 0.811 (inactive) | 1.07 (inactive) | 1.57 (active) | 1.04 (inactive) | 0.963 (inactive)
CCCCCCNC(=O)n1cc(F)c(=O)[nH]c1=O [Carmofur] (20 µM) | 0.985 | 0.886 | 0.963 | 0.862 | 0.726 (active) | 0.872 (inactive) | 0.983 (inactive) | 0.508 (active) | 0.936 (inactive) | 0.91 (inactive) | 0.974 (inactive) | 1.01 (inactive)
NNCCc1ccccc1 [Phenelzine sulfate] (20 µM) | 0.965 | 0.99 | 1.02 | 1.01 | 1.05 (inactive) | 0.921 (inactive) | 0.995 (inactive) | 1.12 (inactive) | 0.977 (inactive) | 1.04 (inactive) | 1.03 (inactive) | 0.911 (inactive)
CN(C)CCOC(c1ccc(Cl)cc1)c1ccccn1 (stereo not drawn) [Carbinoxamine maleate salt] (20 µM) | 1.2 | 1.01 | 0.985 | 0.88 | 1.04 (inactive) | 0.981 (inactive) | 1.05 (inactive) | 0.966 (inactive) | 1.02 (inactive) | 0.974 (inactive) | 1 (inactive) | 1.1 (inactive)
CCCCCNC(=N)N/N=C/c1c[nH]c2ccc(OC)cc12 [Tegaserod maleate] (20 µM) | 0.905 | 1.01 | 1 | 1.08 | 0.983 (inactive) | 0.923 (inactive) | 0.791 (inactive) | 0.992 (inactive) | 0.997 (inactive) | 1.04 (inactive) | 1 (inactive) | 0.994 (inactive)
Nc1nc(NC2CC2)c2ncn([C@H]3C=C[C@@H](CO)C3)c2n1 [Abacavir sulfate] (20 µM) | 1.25 | 1.05 | 1.02 | 1.02 | 1.04 (inactive) | 0.969 (inactive) | 0.953 (inactive) | 1.03 (inactive) | 1.04 (inactive) | 0.969 (inactive) | 0.992 (inactive) | 0.935 (inactive)
C=CC(N)CCC(=O)O (stereo not drawn) [Vigabatrin hydrochloride] (20 µM) | 1.11 | 1.06 | 1.17 | 0.977 | 0.856 (inactive) | 0.993 (inactive) | 1.02 (inactive) | 1.02 (inactive) | 1.01 (inactive) | 0.978 (inactive) | 1.03 (inactive) | 1 (inactive)
CCCC(CCC)C(=O)O[C@H]1C[C@H]2CC[C@@H](C1)[N+]2(C)C [Anisotropine Methylbromide] (20 µM) | 1.04 | 1.07 | 0.99 | 1.01 | 0.986 (inactive) | 1.06 (inactive) | 1.04 (inactive) | 1.03 (inactive) | 0.962 (inactive) | 0.948 (inactive) | 0.99 (inactive) | 1.06 (inactive)
CSc1ccc2c(c1)N(CCC1CCCCN1C)c1ccccc1S2 (stereo not drawn) [Thioridazine hydrochloride] (20 µM) | 1.15 | 1.03 | 1.01 | 1.25 | 0.936 (inactive) | 1.12 (inactive) | 0.808 (inactive) | 1.04 (inactive) | 0.948 (inactive) | 1.1 (inactive) | 1.02 (inactive) | 0.941 (inactive)
C[C@H]1O[C@H](O[C@H]2[C@H](O)[C@@H](O)[C@@H](O[C@@H]([C@H](O)[C@@H](O)C=O)[C@H](O)CO)O[C@@H]2CO)[C@H](O)[C@@H](O)[C@@H]1N[C@H]1C=C(CO)[C@@H](O)[C@H](O)[C@H]1O [Acarbose] (20 µM) | 0.918 | 1.03 | 1.04 | 1.05 | 1.15 (inactive) | 1.02 (inactive) | 0.997 (inactive) | 0.948 (inactive) | 1.07 (inactive) | 1.12 (inactive) | 0.996 (inactive) | 0.978 (inactive)
CN(C)c1cc(NC(=O)CNC(C)(C)C)c(O)c2c1C[C@H]1C[C@H]3[C@H](N(C)C)C(=O)C(C(N)=O)=C(O)[C@@]3(O)C(=O)C1=C2O [Tigecycline] (20 µM) | 0.926 | 1.12 | 1.18 | 1.19 | 0.865 (inactive) | 0.964 (inactive) | 1.08 (inactive) | 1.08 (inactive) | 0.991 (inactive) | 0.967 (inactive) | 1.03 (inactive) | 1.13 (inactive)
NCCNCCNCCNCCN [Tetraethylenepentamine pentahydrochloride] (20 µM) | 1 | 1.1 | 1.02 | 0.923 | 1 (inactive) | 1.03 (inactive) | 0.952 (inactive) | 1.07 (inactive) | 0.994 (inactive) | 0.955 (inactive) | 0.994 (inactive) | 0.967 (inactive)
CN(C)C(=O)COC(=O)Cc1ccc(OC(=O)c2ccc(NC(=N)N)cc2)cc1 [Camostat mesylate] (20 µM) | 1.07 | 1.01 | 1.04 | 0.958 | 0.897 (inactive) | 1.01 (inactive) | 0.982 (inactive) | 1.02 (inactive) | 1.02 (inactive) | 1.02 (inactive) | 1.02 (inactive) | 0.999 (inactive)
Oc1ccc(C2CNCCc3c2cc(O)c(O)c3Cl)cc1 (stereo not drawn) [Fenoldopam] (20 µM) | 1.08 | 0.952 | 0.998 | 0.973 | 1.02 (inactive) | 0.95 (inactive) | 1.03 (inactive) | 1.01 (inactive) | 0.988 (inactive) | 1.04 (inactive) | 0.987 (inactive) | 1.03 (inactive)
CC(=O)OCC(=O)[C@@]1(O)[C@H](C)C[C@H]2[C@@H]3CCC4=CC(=O)C=C[C@]4(C)[C@@]3(F)[C@@H](O)C[C@@]21C [Dexamethasone acetate] (20 µM) | 1.05 | 1.01 | 0.986 | 0.878 | 1.02 (inactive) | 1.06 (inactive) | 1.01 (inactive) | 0.987 (inactive) | 1.02 (inactive) | 1.02 (inactive) | 0.983 (inactive) | 0.993 (inactive)
COc1ccc2c(c1)N(C[C@H](C)CN(C)C)c1ccccc1S2 [Methotrimeprazine maleate salt] (20 µM) | 1.03 | 1.12 | 1 | 1.05 | 1.01 (inactive) | 1.07 (inactive) | 1.02 (inactive) | 1.19 (inactive) | 1.01 (inactive) | 0.995 (inactive) | 1.02 (inactive) | 1.11 (inactive)
C[C@@H](O)[C@H]1C(=O)N2C(C(=O)O)=C(S[C@@H]3CN[C@H](C(=O)N(C)C)C3)[C@H](C)[C@H]12 [Meropenem] (20 µM) | 0 | 0.0127 | 0.316 | 0 | 0.214 (active) | 0.0316 (active) | 0.0446 (active) | 0.278 (active) | 0.605 (active) | 0.971 (inactive) | 1.11 (inactive) | 0.0459 (active)
COCCc1ccc(OCC(O)CNC(C)C)cc1 (stereo not drawn) [Metoprolol-(+)-tartrate salt] (20 µM) | 1.01 | 1.03 | 1.03 | 1.05 | 0.856 (inactive) | 1.02 (inactive) | 1.03 (inactive) | 0.998 (inactive) | 0.955 (inactive) | 1.02 (inactive) | 1 (inactive) | 0.995 (inactive)
O=C(O)c1cn(-c2ccc(F)cc2)c2cc(N3CCNCC3)c(F)cc2c1=O [Sarafloxacin] (20 µM) | 0.012 | 0.0263 | 0.182 | 0.896 | 0.129 (active) | 0.0563 (active) | 0.8 (inactive) | 0.832 (inactive) | 0.651 (active) | 0.244 (active) | 0.969 (inactive) | 0.894 (inactive)
CCN(CC)CCOC(=O)C(c1ccccc1)c1ccccc1 [Adiphenine hydrochloride] (20 µM) | 1.07 | 1.03 | 1.16 | 1 | 0.877 (inactive) | 1.05 (inactive) | 0.977 (inactive) | 1 (inactive) | 0.932 (inactive) | 1.01 (inactive) | 1.03 (inactive) | 0.968 (inactive)
CNCCC=C1c2ccccc2CCc2ccccc21 [Nortriptyline hydrochloride] (20 µM) | 1.11 | 0.972 | 0.974 | 1.28 | 1.09 (inactive) | 1.06 (inactive) | 0.993 (inactive) | 0.975 (inactive) | 1.02 (inactive) | 1.04 (inactive) | 0.989 (inactive) | 1.03 (inactive)
